Experimental findings from PubChem BioAssay (EPA / NIEHS) are described below.

SMILES strings stand for the structures. Calls of active or inactive are those of the source. The calls were made as follows: active = hit-call score of the fitted dose curve at least 0.9, where 1 is the maximum; inactive = score below 0.9.

Common to all, as to conditions: mRNA level, 48 h; actives raise or lower the signal
Read-out in assay [1]: DNA damage-inducible transcript 3 (DDIT3), DDIT3 (gene 1649)
Put plainly: LTEA_HepaRG_DDIT3: Life Technologies and Expression Analysis (LTEA) Assay for DNA damage-inducible transcript 3 (DDIT3) using HepaRG (AID 2283488). The method, boiled down:
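Eight-point concentration-response (100 uM highest, half-log dilutions) in HepaRG, 48 h, duplicate wells. Endpoint: qRT-PCR mRNA, normalized (ACTB, GAPDH, POLR2A), bidirectional fitting with DMSO as baseline.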

Read-out in assay [2]: Pro-epidermal growth factor (Homo sapiens) (UniProt P01133)
Kind of assay: LTEA_HepaRG_EGF: Life Technologies and Expression Analysis (LTEA) Assay for Epidermal growth factor (EGF) using HepaRG (AID 2283489). The procedure, abridged:
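qRT-PCR readout of EGF transcript after 48 h chemical exposure of HepaRG cells; eight concentrations from 100 uM down in half-log steps, duplicate wells, 0.5% DMSO vehicle. Bidirectional curve fitting against DMSO baseline.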

Read-out in assay [3]: Early growth response protein 1 (EGR1) transcription factor, EGR1 (gene 1958)
Put plainly: LTEA_HepaRG_EGR1: Life Technologies and Expression Analysis (LTEA) Assay for Early growth response protein 1 (EGR1) transcription factor using HepaRG (AID 2283490). The procedure, abridged:
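HepaRG, 48 h exposure, 8-pt half-log series from 100 uM, 0.5% DMSO vehicle; EGR1 transcript by TaqMan qRT-PCR (Fluidigm array), housekeeping-normalized; bidirectional fit relative to DMSO baseline.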

Read-out in assay [4]: Ezrin (EZR), EZR (gene 7430)
Put plainly: LTEA_HepaRG_EZR: Life Technologies and Expression Analysis (LTEA) Assay for Ezrin (EZR) using HepaRG (AID 2283491). The method, boiled down:
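Read-out is EZR transcript level by qRT-PCR, normalized to three housekeeping genes and fitted bidirectionally against the DMSO control. Human HepaRG cells received test chemicals for 48 h at eight half-log concentrations up to 100 uM in 0.5% DMSO.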

Read-out in assay [5]: Cytochrome P450 3A7 (Homo sapiens) (UniProt P24462)
Kind of assay: LTEA_HepaRG_CYP3A7: Life Technologies and Expression Analysis (LTEA) Assay for CYP3A7 using HepaRG (AID 2283492). The method, boiled down: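 CYP3A7 transcript levels were read by TaqMan qRT-PCR on Fluidigm arrays after 48 h chemical exposure of human HepaRG cells, with housekeeping-gene normalisation. Eight half-log concentrations up to 100 uM in 0.5% DMSO were tested in duplicate.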

Read-out in the next assay: CYP3A5 (gene 1577)
Kind of assay: LTEA_HepaRG_CYP3A5: Life Technologies and Expression Analysis (LTEA) Assay for CYP3A5 using HepaRG (AID 2283493). The method, boiled down:
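Readout was CYP3A5 mRNA by qRT-PCR. HepaRG cultures were exposed for 48 h in serum-free induction medium to chemicals at up to 100 uM, and responses were fitted in both directions relative to DMSO vehicle.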

Read-out in assay [6]: Fatty Acid-Binding Protein 1 (FABP1), FABP1 (gene 2168)
Put plainly: LTEA_HepaRG_FABP1: Life Technologies and Expression Analysis (LTEA) Assay for Fatty Acid-Binding Protein 1 (FABP1) using HepaRG (AID 2283494). The procedure, abridged: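 qRT-PCR readout of FABP1 transcript (normalized to three housekeeping genes) after 48 h chemical exposure of HepaRG cells; eight concentrations, half-log steps, max 100 uM, 0.5% DMSO vehicle; gain or loss fitted relative to DMSO baseline.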

Read-out in assay [7]: Cytochrome P450 4A22 (Homo sapiens) (UniProt Q5TCH4)
Kind of assay: LTEA_HepaRG_CYP4A22: Life Technologies and Expression Analysis (LTEA) Assay for Cytochrome P450 4A22 (CYP4A22) using HepaRG (AID 2283495). The procedure, abridged:
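HepaRG, 48 h post-plating -> serum-free induction medium; dosed 48 h, duplicate, 8 conc. (100 uM top, half-log), 0.5% DMSO. Readout: CYP4A22 mRNA by qRT-PCR, ACTB/GAPDH/POLR2A normalization; gain/loss fit relative to DMSO.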

Read-out in assay [8]: Cytochrome P450 7A1 (Homo sapiens) (UniProt P22680)
Kind of assay: LTEA_HepaRG_CYP7A1: Life Technologies and Expression Analysis (LTEA) Assay for Cytochrome P450 7A1 (CYP7A1) using HepaRG (AID 2283496). The procedure, abridged: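 Using 0.5% DMSO as vehicle and baseline, chemicals were tested in duplicate over an 8-point range from 100 uM on HepaRG cells for 48 h; qRT-PCR signals were normalised to ACTB, GAPDH and POLR2A.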

Read-out in assay [9]: Glutathione S-Transferase (GSTA2), GSTA2 (gene 2939)
Kind of assay: LTEA_HepaRG_GSTA2: Life Technologies and Expression Analysis (LTEA) Assay for Glutathione S-Transferase (GSTA2) using HepaRG (AID 2283497). The procedure, abridged:
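qRT-PCR readout of GSTA2 transcript, normalized to three housekeeping genes, fitted bidirectionally against 0.5% DMSO baseline. Differentiated HepaRG cells received compound for 48 h at 8 concentrations (top 100 uM, half-log steps).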

Read-out in assay [10]: Glutamate-cysteine ligase catalytic (GCLC), GCLC (gene 2729)
Kind of assay: LTEA_HepaRG_GCLC: Life Technologies and Expression Analysis (LTEA) Assay for Glutamate-cysteine ligase catalytic (GCLC) using HepaRG (AID 2283498). The method, boiled down:
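HepaRG, 48 h exposure, 8-pt half-log series from 100 uM, 0.5% DMSO vehicle; TaqMan qRT-PCR for GCLC mRNA, housekeeping-normalized; bidirectional curve fit vs DMSO baseline.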

Read-out in assay [11]: growth arrest and DNA damage 45 (GADD45G), GADD45G (gene 10912)
Put plainly: LTEA_HepaRG_GADD45G: Life Technologies and Expression Analysis (LTEA) Assay for growth arrest and DNA damage 45 (GADD45G) using HepaRG (AID 2283499). The procedure, abridged:
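HepaRG, 48 h exposure, top 100 uM, half-log 8-point series, 0.5% DMSO vehicle, duplicates. Readout: GADD45G transcript by qRT-PCR (Fluidigm array), housekeeping-normalised (ACTB/GAPDH/POLR2A). Bidirectional curve fit vs DMSO baseline.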

Read-out in assay [12]: Glutamate-cysteine ligase regulatory (GCLM), GCLM (gene 2730)
Kind of assay: LTEA_HepaRG_GCLM: Life Technologies and Expression Analysis (LTEA) Assay for Glutamate-cysteine ligase regulatory (GCLM) using HepaRG (AID 2283500). The procedure, abridged: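 In this multiplexed HepaRG gene-expression assay, GCLM mRNA change after 48 h treatment (8 concentrations, max 100 uM) was scored against DMSO by bidirectional curve fitting.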

Read-out in assay [13]: Glutathione S-transferase M3 (GSTM3), GSTM3 (gene 2947)
Put plainly: LTEA_HepaRG_GSTM3: Life Technologies and Expression Analysis (LTEA) Assay for Glutathione S-transferase M3 (GSTM3) using HepaRG (AID 2283501). The method, boiled down: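 qRT-PCR read-out of GSTM3 transcript, normalized to three housekeeping genes, from human HepaRG cells after 48 h chemical exposure. Eight-point half-log series, top 100 uM, 0.5% DMSO vehicle; gain or loss fitted relative to DMSO baseline.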

Read-out in assay [14]: Heat shock 70 kDa protein 1 (HSPA1A), gene 3303
Kind of assay: LTEA_HepaRG_HSPA1A: Life Technologies and Expression Analysis (LTEA) Assay for Heat shock 70 kDa protein 1 (HSPA1A) using HepaRG (AID 2283502). The method, boiled down:
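An oxidative-stress marker readout: HepaRG cells treated 48 h in duplicate with an eight-point series (highest 100 uM) had HSPA1A mRNA quantified by TaqMan qRT-PCR. Activity was fitted in both directions using 0.5% DMSO as baseline.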

Read-out in assay [15]: Hypoxia-inducible factor 1-alpha (Homo sapiens) (UniProt Q16665)
Put plainly: LTEA_HepaRG_HIF1A: Life Technologies and Expression Analysis (LTEA) Assay for Hypoxia-inducible factor 1 (HIF1A) Trancription factor using HepaRG (AID 2283503).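 Also: HIF1A transcript by TaqMan qRT-PCR normalized to ACTB GAPDH and POLR2A.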 The procedure, abridged:
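Gain- or loss-of-signal HIF1A mRNA changes are fitted against a DMSO baseline. HepaRG cultures receive eight concentrations, highest 100 uM, for 48 h in serum-free induction medium with 0.5% DMSO.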

Read-out in assay [16]: 3-Hydroxy-3-Methylglutaryl-CoA Synthase 2 (HMGCS2), HMGCS2 (gene 3158)
Put plainly: LTEA_HepaRG_HMGCS2: Life Technologies and Expression Analysis (LTEA) Assay for 3-Hydroxy-3-Methylglutaryl-CoA Synthase 2 (HMGCS2) using HepaRG (AID 2283504). The method, boiled down: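 qRT-PCR read-out of HMGCS2 transcript, normalised to three housekeeping genes, in HepaRG cells after 48 h chemical exposure. Eight-point curves from 100 uM, half-log dilutions, 0.5% DMSO vehicle; gain or loss fitted relative to DMSO baseline.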

Read-out in another assay: HGF (gene 3082)
Kind of assay: LTEA_HepaRG_HGF: Life Technologies and Expression Analysis (LTEA) Assay for Hepatocyte Growth Facto (HGF) using HepaRG (AID 2283505). The method, boiled down: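 HepaRG, 48 h dosing, 8-pt half-log series from 100 uM in 0.5% DMSO, duplicates. Readout: TaqMan qRT-PCR of HGF mRNA, housekeeping-normalized; bidirectional curve fit vs DMSO baseline.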

Read-out in assay [17]: Insulin Like Growth Factor 1 (IGF1), IGF1 (gene 3479)
Put plainly: LTEA_HepaRG_IGF1: Life Technologies and Expression Analysis (LTEA) Assay for Insulin Like Growth Factor 1 (IGF1) using HepaRG (AID 2283506). The procedure, abridged: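 Endpoint: IGF1 mRNA change by qRT-PCR, housekeeping-normalized, fitted bidirectionally relative to 0.5% DMSO vehicle. Human HepaRG cells were treated 48 h in serum-free induction medium, eight half-log concentrations topping at 100 uM.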

Read-out in assay [18]: Intercellular Adhesion Molecule 1 (ICAM1), ICAM1 (gene 3383)
Put plainly: LTEA_HepaRG_ICAM1: Life Technologies and Expression Analysis (LTEA) Assay for Intercellular Adhesion Molecule 1 (ICAM1) using HepaRG (AID 2283507). The method, boiled down:
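HepaRG, 48 h exposure, 8-pt half-log series from 100 uM, 0.5% DMSO vehicle, duplicates. Readout: TaqMan qRT-PCR mRNA, housekeeping-normalized (ACTB/GAPDH/POLR2A). Bidirectional curve fit vs DMSO baseline.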

Sequence of Cytochrome P450 3A7 (Homo sapiens) (P24462 whole entry, looked up): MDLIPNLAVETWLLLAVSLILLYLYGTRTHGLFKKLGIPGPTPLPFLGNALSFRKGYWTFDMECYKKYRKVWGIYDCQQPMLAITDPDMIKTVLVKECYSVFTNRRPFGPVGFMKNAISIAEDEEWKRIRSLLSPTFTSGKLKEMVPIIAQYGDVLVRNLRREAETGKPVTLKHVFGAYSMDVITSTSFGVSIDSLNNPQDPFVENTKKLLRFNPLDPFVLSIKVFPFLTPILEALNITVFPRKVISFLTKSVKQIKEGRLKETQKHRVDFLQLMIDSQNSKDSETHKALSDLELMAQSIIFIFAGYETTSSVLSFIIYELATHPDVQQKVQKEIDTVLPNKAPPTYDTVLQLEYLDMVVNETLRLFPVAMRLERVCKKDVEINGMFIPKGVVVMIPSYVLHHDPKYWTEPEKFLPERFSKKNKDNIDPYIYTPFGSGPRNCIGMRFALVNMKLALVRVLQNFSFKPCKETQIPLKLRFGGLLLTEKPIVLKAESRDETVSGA
Sequence of Hypoxia-inducible factor 1-alpha (Homo sapiens) (Q16665 whole entry, looked up): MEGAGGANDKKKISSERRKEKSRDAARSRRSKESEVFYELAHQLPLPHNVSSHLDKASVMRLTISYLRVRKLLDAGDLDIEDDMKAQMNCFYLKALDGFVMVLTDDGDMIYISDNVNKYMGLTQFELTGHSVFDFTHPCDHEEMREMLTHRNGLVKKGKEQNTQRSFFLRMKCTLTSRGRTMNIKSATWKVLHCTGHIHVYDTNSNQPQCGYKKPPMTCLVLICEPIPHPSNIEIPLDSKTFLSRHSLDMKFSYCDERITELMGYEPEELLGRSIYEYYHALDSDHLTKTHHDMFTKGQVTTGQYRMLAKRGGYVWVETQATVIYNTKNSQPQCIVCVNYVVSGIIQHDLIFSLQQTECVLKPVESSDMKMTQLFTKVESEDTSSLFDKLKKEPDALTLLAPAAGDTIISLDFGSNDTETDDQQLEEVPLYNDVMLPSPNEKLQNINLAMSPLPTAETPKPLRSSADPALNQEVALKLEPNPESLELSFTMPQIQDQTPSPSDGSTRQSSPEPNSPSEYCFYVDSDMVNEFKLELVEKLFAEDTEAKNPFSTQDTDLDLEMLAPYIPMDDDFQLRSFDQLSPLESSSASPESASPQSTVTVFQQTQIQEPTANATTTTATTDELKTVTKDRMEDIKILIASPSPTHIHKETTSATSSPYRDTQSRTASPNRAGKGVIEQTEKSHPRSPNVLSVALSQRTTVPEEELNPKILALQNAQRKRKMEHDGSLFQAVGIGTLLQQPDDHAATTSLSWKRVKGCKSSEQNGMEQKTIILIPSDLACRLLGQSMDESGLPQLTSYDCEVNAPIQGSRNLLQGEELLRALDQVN

For orientation: AC50 means the concentration giving half of the maximal activity seen. In the case of `C=CC(=O)NCNC(=O)C=C`, the compound was classed as inactive (in [1]; in assay [2]; in [3]; in assay [4]; in assay [5]; with CYP3A5 (gene 1577)). The call in [8], in assay [10], in assay [11], in [12], in assay [13] and in assay [14] was inactive. Also, the compound was called inactive (in assay [16]; in the assay with HGF (gene 3082); in [18]). Further, the concentration at half-maximal activity (AC50) is 50 µM (active) in [6]; 24.6 µM (active) in assay [7]; 12.7 µM (active) in assay [9]; 15.6 µM (active) in assay [15]; 50 µM (active) in [17].
With `CCOCCOC(C)=O`, the call (in assay [1]; in assay [2]; in [3]; in [4]; in assay [5]; in the assay with CYP3A5 (gene 1577)) was inactive. For the same compound, the call in [6], in assay [7], in [8], in assay [9], in assay [10] and in assay [11] was inactive. The call (in [12]; in [13]; in assay [14]; in assay [15]; in assay [16]; with HGF (gene 3082)) was inactive. Besides, the result in assay [17] and in assay [18] was inactive.
As to `COc1ccc(O)c(C(C)(C)C)c1`, the compound was classed as inactive (in [1]; in [2]; in assay [3]; in [4]; in [5]; in the assay with CYP3A5 (gene 1577)). The compound was classed as inactive in [6], in assay [7], in [8], in [9], in assay [10] and in assay [11]. The compound was classed as inactive (in [12]; in assay [14]; in [15]; in assay [16]; with HGF (gene 3082); in assay [17]). The call in assay [18] was inactive.
